Bead autofluor – flagged as autofluorescent in microsphere protease counterscreen | actives 3.1% (n = 360,000) | fluorescence intensity (test concentration not listed) | compound autofluorescence counterscreen, microsphere flow cytometry; stronger effect = higher value | AID 624483; in the data active = fluorescence intensity above about 16000; inconclusive = no clear call, values can overlap the other calls
BoNT F protease – inhibitors of Botulinum neurotoxin F light chain protease; Multiplex microsphere protease cleavage assay, flow cytometry; actives 0.22% (n = 360,000); inhibition, % at 10 µM; AID 588497; in the data active = inhibition above about 35%, passing the limit was not always enough; inconclusive = no clear call, values can overlap the other calls; note: plate controls were buffer without enzyme for full effect and enzyme alone for no effect
BoNT-A LC inh2 – inhibitors of Botulinum neurotoxin A light chain protease | multiplex microsphere protease substrate cleavage, flow cytometry | inhibition, % at 10 µM | actives 0.17% (n = 360,000); note: plate controls were buffer without enzyme for full effect and enzyme alone for no effect
Anthrax LF prot – inhibitors of Bacillus anthracis lethal factor protease; P15917; multiplex microsphere protease cleavage assay, LF; inhibition, % at 10 µM; actives 0.12% (n = 360,000); note: plate controls were buffer without enzyme for full effect and enzyme alone for no effect
VHR inh abs – inhibitors of human VHR1 phosphatase (DUSP3); P51452; recombinant VHR phosphatase, pNPP absorbance; inhibition, % at 13.3 µM; actives 0.52% (n = 290,000); AID 1654; in the data active = inhibition above about 50%
Target sequence (P51452 whole entry, looked up): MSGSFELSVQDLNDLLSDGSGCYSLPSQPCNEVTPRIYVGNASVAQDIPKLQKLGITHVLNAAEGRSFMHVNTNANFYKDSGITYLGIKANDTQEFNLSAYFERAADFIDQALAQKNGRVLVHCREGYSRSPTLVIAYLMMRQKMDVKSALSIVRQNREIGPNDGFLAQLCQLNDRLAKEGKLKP
SARS 3CLpro inh – SARS-CoV 3CLpro protease inhibition | P0C6X7 | recombinant SARS-CoV 3CLpro, quenched FRET peptide cleavage | inhibition, % at 6 µM | actives 0.14% (n = 290,000) | AID 1706; in the data active = inhibition above about 12%
* marks the source's active call; other numbers are inactive results; ? = inconclusive; / = no result shown. Compounds with a hit are over-represented: about 3.9% of the library has one in this group of screens. Cut-off read from the data, not from the text of the source, unless noted: active = inhibition above about 30%; inconclusive = no clear call, values can overlap the other calls; inactive = below that.

SMILES | Bead autofluor | BoNT F protease | BoNT-A LC inh2 | Anthrax LF prot | VHR inh abs | SARS 3CLpro inh
Cn1c(-c2ccc3c(c2)OCO3)cnc1NCc1ccccc1 | 22213* | 4.8 | 2.2 | -7.9 | 35.1 | 2.8
O=C(C[n+]1cccc(/C=N/O)c1)NC(=O)Nc1ccccc1 | 6215 | -6.0 | -1.1 | -1.6 | / | /
OC(CCCC(O)c1ccccc1)c1ccccc1 (stereo not drawn) | 4244 | -2.5 | -1.1 | 1.9 | / | /
O=C(COC(=O)c1cccnc1)Nc1ccccc1 | 3161 | 4.9 | 2.0 | 1.9 | 57.3* | -2.4
O=S(=O)(c1ccccc1)c1cnc(-c2cccnc2)nc1-c1ccccc1 | 22391* | -0.7 | 0.4 | -1.1 | 17.4 | -3.0
COc1c([N+](=O)[O-])cc(C(=O)NNC(=O)c2ccc(C)cc2)cc1[N+](=O)[O-] | 4019 | 14.0 | -1.9 | -0.9 | -1.9 | -1.4
CCN(CC)CCNC(=O)CCc1c(C)nc2c(c(C)nn2-c2ccc(C)c(C)c2)c1C | 3938 | -7.2 | 1.3 | -15.6 | 10.4 | -2.0
Cc1ccc(NC(=O)c2ccc3c(c2)C(=O)N(c2ccccc2C)C3=O)nc1 | 6207 | -3.9 | 2.1 | 2.7 | / | /
O=C(c1cccc(-c2ccccc2)c1)N1CC[C@@H](N2CCC(O)CC2)[C@H](O)C1 | 19128* | 11.1 | -0.6 | 8.4 | 51.2* | -5.6
O=C(COC(=O)CCc1ccc(S(=O)(=O)N2CCOCC2)cc1)Nc1ncc(C(F)(F)F)cc1Cl | 25667* | -8.8 | -4.6 | -0.2 | 18.7 | 1.6
O=C(Nc1ccc(N2CCN(C(=O)c3ccccc3)CC2)c(Cl)c1)c1ccc(Br)o1 | 23206* | -2.8 | -0.8 | -5.5 | 0.0 | 5.4
Nc1ccc2c3c(cccc13)-c1ccccc1-2 | 4925 | -5.9 | 4.2 | -5.3 | / | /
O=C1/C(=C/C=C/c2ccccc2)Oc2c1ccc(O)c2CN1CCN(CCO)CC1 | 4760 | 4.4 | 1.4 | -0.3 | -7.8 | 3.3
CC(NS(=O)(=O)c1ccccc1)C(N)=O (stereo not drawn) | 17096* | -3.4 | -2.1 | -7.1 | -7.5 | -5.5
CCn1c(SCC(=O)N2c3ccccc3CCc3ccccc32)nc2c1c(=O)n(C)c(=O)n2C | 9689 | 6.3 | -0.2 | -1.3 | / | 1.7
CN(Cc1nc(-c2ccncc2)no1)S(=O)(=O)c1ccc(Cl)cc1 | 21129* | 2.8 | 2.0 | -3.6 | 51.4* | -0.8
O=C(Nc1ccon1)c1cccc(S(=O)(=O)N2CCCC2)c1 | 19894* | -1.5 | -0.4 | 4.0 | 7.2 | -2.0
O=c1cc(CN(Cc2ccccc2)Cc2ccccc2)c2c(ccc3ccccc32)o1 | 4706 | 2.4 | 2.2 | 5.4 | / | /
COc1ccc(S(=O)(=O)NC2CCCCCC2)cc1C(N)=O | 5950 | 4.5 | -0.4 | -2.4 | -23.3 | -4.5
OC(c1cc(F)cc(Cl)c1)c1ncc(-c2ccc(Cl)cc2)[nH]1 (stereo not drawn) | 3681 | -8.1 | -0.3 | -4.8 | / | /
Cc1c(C(C)(C)C)c(C=S)n2ccccc12 | 21631* | -7.5 | ? | -6.5 | 22.8 | -2.3
CCC(=O)Nc1ccc(S(=O)(=O)Nc2cc(C)on2)cc1 | 10473 | -0.7 | 0.3 | -4.0 | -16.7 | 3.0
COc1ccc(NC(=O)CSc2ncn(-c3ccccc3)n2)cc1Cl | 19084* | 4.9 | 4.9 | -14.2 | 19.7 | -3.0
O=c1c(Cc2ccc(Cl)cc2)c(O)ccn1Cc1cccs1 | 3042 | 4.4 | -0.8 | 2.5 | 50.3* | 3.5
Cc1ccc(NC(=O)N(C2CCCCC2)C(C)c2cccnc2)cc1C (stereo not drawn) | 5584 | 0.9 | -0.3 | -5.9 | -4.4 | -2.1
SMILES | Bead autofluor | BoNT F protease | BoNT-A LC inh2 | Anthrax LF prot | VHR inh abs | SARS 3CLpro inh
COc1ccc(C)cc1NCc1cccc(OC)c1OC | 22091* | -2.4 | 0.8 | -3.1 | 10.0 | -0.3
CCCn1nc(NC(=O)CC(C)C)c2cc3ccccc3nc21 | 22379* | 3.1 | 1.4 | -0.1 | 24.2 | 4.2
CCc1cc(C(=O)NC(C)C2CCCO2)cs1 (stereo not drawn) | 6538 | -1.7 | -3.6 | -1.3 | -5.5 | 3.7
COc1cccc(OC)c1C(=O)Nc1cccc(-n2cnnn2)c1 | 5340 | -7.2 | 1.2 | -1.1 | 29.0 | -4.9
Cc1cc(=O)oc2cc(OCC(=O)Nc3c(C)n(C)n(-c4ccccc4)c3=O)c(Cl)cc12 | 4842 | 2.1 | 2.5 | 1.5 | / | /
CC(=O)Nc1ccc(NC(=S)NC(=O)C2CCCC2)cc1 | 6127 | -4.5 | 0.2 | -2.0 | 59.7* | 1.0
